High-throughput results (PubChem BioAssay)
RXFP1 ag: RXFP1 (human) receptor agonism; hit rate 0.3% among 370,000; Q9HBX9; Potency, µM (highest dose often 57.5 µM), for the others: top-dose activation, most hits filed as activators; HEK293T-RXFP1 cAMP TR-FRET, 30 min; response scale: percent of porcine relaxin response, buffer zero; AID 2676; active means well fitted activation curve with a large enough effect; inconclusive means small, poorly fitted or top-dose-only effect; further: potency means the concentration at half of the fitted maximal effect; on the % scale 0 is the no-effect control and ±100 the full control effect; nearly all actives have a fitted effect of over 60% in size
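cAMP rise read by TR-FRET after 30 min, 37C compound exposure (up to 58 uM) in RXFP1-transfected HEK293 cells with Ro 20174 present. EC50 from Hill-equation fits, with 29 nM porcine relaxin as 100% and buffer as basal.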
RXFP1 antagonist: antagonists of human relaxin receptor RXFP1 | Q9HBX9 | HEK293-RXFP1, relaxin-stimulated cAMP HTRF, 30 min; stronger effect = lower value | activity change, negative = inhibition, % at 57.5 µM | hit rate 0.59% among 350,000 | AID 1259400;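 active means activity change of -60% or lower, but not beyond a set lower limit; inconclusive means change between -60% and -40%, or beyond the set limit; inactive means change above -40%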; further: on the % scale 0 is the no-effect control and ±100 the full control effect
gsp ag: agonists of gsp mutant (McCune-Albright syndrome) | gsp mutant cells, cAMP HTRF, 30 min | Potency, µM (series often up to 76.9 µM), for inactives: at the top dose activation (cAMP increase), usual class: activators | hit rate 0.13% among 340,000 | AID 624287; active means well fitted activation curve with a large enough effect; inconclusive means small, poorly fitted or top-dose-only effect, or another doubt; inactive means no such curve, though single readings can be large or run the other way; cell line not stated here;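 further: phosphodiesterase inhibitor Ro 20-1724 added with compounds to block cAMP breakdown; potency means the concentration at half of the fitted maximal effect; nearly all actives have a fitted effect of over 60% in size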
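Cells in DMEM/10% FBS with G418 were pretreated with compounds in DMSO plus […] (300 uM stock) for 30 min at 37C. cAMP was measured by HTRF (cAMP-d2 plus anti-cAMP antibody-K) after 30 min at room temperature.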
gsp antag: antagonizes gsp, the McCune-Albright syndrome mutation; gsp-mutant cells, cAMP HTRF, 30 min; Potency, µM (highest dose often 76.9 µM), for the others: top-dose activity change, negative = inhibition, actives largely listed as inhibitors; hit rate 0.4% among 340,000; calls by dose curve; cell line not stated here;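 further: intracellular cAMP measured with PDE inhibitor Ro 20-1724 present during compound exposure; potency means the concentration at half of the fitted maximal effect; on the % scale 0 is the no-effect control and ±100 the full control effect; nearly all actives have a fitted effect of over 65% in size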
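G418-selected cells were plated in DMEM/10% FBS for 16-24 h at 37C, then treated with compounds plus the PDE inhibitor […] (300 uM solution added) for 30 min at 37C. Intracellular cAMP was measured by HTRF after 30 min lysis at room temperature.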
TSHR antagonist: human thyrotropin receptor antagonism. TSHR-expressing cells, TSH-stimulated cAMP HTRF, 2 h; stronger effect = lower value. hit rate 0.2% among 330,000. AID 504810. activity change, negative = inhibition, % at 11.5 µM;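 active means activity change below a set negative limit, meaning inhibition stronger than a set level, cut at about -70% in these data; inconclusive means activity change between two set negative limits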; further: on the % scale 0 is the no-effect control and ±100 the full control effect
Target sequence (P16473 whole entry, looked up): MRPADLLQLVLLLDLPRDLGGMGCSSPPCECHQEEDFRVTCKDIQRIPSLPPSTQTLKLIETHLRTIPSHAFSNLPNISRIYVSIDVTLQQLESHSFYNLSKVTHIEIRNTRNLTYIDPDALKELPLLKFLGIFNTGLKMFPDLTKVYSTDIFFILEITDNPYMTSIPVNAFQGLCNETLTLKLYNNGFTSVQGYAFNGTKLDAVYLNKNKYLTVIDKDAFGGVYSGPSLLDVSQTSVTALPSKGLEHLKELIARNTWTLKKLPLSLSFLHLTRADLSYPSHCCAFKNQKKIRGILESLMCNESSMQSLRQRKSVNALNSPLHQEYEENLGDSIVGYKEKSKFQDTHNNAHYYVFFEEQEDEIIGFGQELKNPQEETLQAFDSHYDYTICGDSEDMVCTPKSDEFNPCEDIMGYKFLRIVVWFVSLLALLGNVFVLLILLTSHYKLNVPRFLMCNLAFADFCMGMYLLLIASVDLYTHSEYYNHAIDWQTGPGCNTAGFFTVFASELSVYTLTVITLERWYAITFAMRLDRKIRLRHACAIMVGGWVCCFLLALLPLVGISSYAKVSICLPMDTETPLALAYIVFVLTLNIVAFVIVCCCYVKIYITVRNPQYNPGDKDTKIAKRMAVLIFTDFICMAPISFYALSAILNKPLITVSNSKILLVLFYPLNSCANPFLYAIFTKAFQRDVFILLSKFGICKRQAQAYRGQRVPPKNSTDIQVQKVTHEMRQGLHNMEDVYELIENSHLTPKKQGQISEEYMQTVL
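Freshly harvested TSHR cells receive pin-tooled compound, then EC80 TSH at 4nM final. After 2 hours at 37 deg C, antibody in lysis buffer and cAMP-d2 are added; 30 minutes at ambient temperature precede the HTRF read.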
* marks the source's active call; other numbers are inactive results; ? = inconclusive; . = not tested or not shown; [ ] = dose if it differs, or a comment. Shown are actives, neighbours in structure and some others; about 1% of the full set was active somewhere.

SMILES	RXFP1 ag	RXFP1 antagonist	gsp ag	gsp antag	TSHR antagonist
CCOC(=O)c1cccc(NC(=O)c2cc3sccc3n2C)c1	0.5%	-4.8	-1.6%	35.5µM*	-21.9
COc1cccc(CNC(=O)CSC2=Nc3ccccc3C3=NC(C)C(=O)N23)c1OC (stereo not given)	9.2%	-0.9	.	.	.
CN1CCCN(c2ncnc3scc(-c4ccc(F)cc4)c23)CC1	0.9%	-5.3	-0.1%	-6.6%	3.8
CCOC(=O)c1cccc(NC(=O)c2cc3sccc3n2Cc2ccc(Cl)cc2)c1	17.2%	.	.	.	.
O=C(Nc1ccc2c(c1)CCC2)c1cc(S(=O)(=O)Nc2ccc(F)cc2)c(Cl)cc1Cl	1.3%	.	4.5%	-29.1%	-76.0*
O=C(NCCc1ccc(Cl)cc1)C(=O)NCC(c1cccs1)S(=O)(=O)c1cccs1 (stereo not given)	6.3%	-4.2	.	.	.
COc1cccc(-n2nnnc2S(C)(=O)=O)c1	2.6%	10.9	-11.2%	12.3%	-23.8
O=C(O)/C=C/c1ccc(S(=O)(=O)Nc2ccccc2C(=O)Nc2ccc(F)cc2)cc1	-0.3%	-6.4	18.1%	1.2%	-100.2*
CCc1nn(CCCC(=O)NCc2ccc(OC(C)C)cc2)c(=O)c2cc3occc3n12	5.6%	-7.1	27.6%	8.2%	-3.8
Cc1noc(C)c1COc1ccccc1C(=O)N(C)Cc1ccc(C(C)(C)C)cc1	-2.1%	-33.9	-36.3%	50.1µM*	-40.1
COc1ccccc1-c1c(C)nn2c(N3CCN(c4ccc(F)cc4)CC3)cc(C)nc12	-0.4%	-7.4	.	.	.
O=S(=O)(c1cc(Br)c(Cl)s1)N1CCCC1	1.7%	-4.4	-16.7%	-4.8%	-78.0*
COc1ccc(CCNc2oc(COc3ccc(Br)cc3)nc2C#N)cc1OC	2.0%	-61.8*	-24.8%	39.8µM*	-30.3
CCCCNC(=O)CCCn1c(=O)c2ccccc2n(CC(=O)Nc2ccccc2OCC)c1=O	4.5%	.	.	.	.
Cc1oc2ccc(O)c(CN3CCN(C)CC3)c2c1C(=O)Nc1cccc(C(F)(F)F)c1	-2.8%	-9.1	.	.	.
Cc1ccc(NC(=O)c2cc(S(=O)(=O)N(C)C3CCCCC3)ccc2F)cc1C	5.7%	-3.8	.	.	.
O=C(Nc1ccc(N2CCOCC2)c(Cl)c1)c1ccc(Cl)cc1	1.6%	-82.7*	4.0%[15.4 µM]	-28.5%	-23.4
Cc1c(Cl)sn(-c2ccc(Cl)cc2)c1=O	-0.3%	?	20.3%	-24.3%	-87.8*
CC(C)(C)C1C/C(=C/c2ccccn2)C(=O)/C(=C/c2ccccn2)C1 (stereo not given)	-2.0%	-0.5	-22.9%	-21.3%	-21.5
CCc1ccc2oc(-c3ccc(OC)cc3)cc(=Nc3c(C)n(C)n(-c4ccccc4)c3=O)c2c1	2.0%	-23.3	-0.8%	28.2µM*	-6.6
Cc1nc2c(C(=O)NCc3ccccc3)c[nH]n2c(=O)c1Cc1ccccc1Cl	0.9%	-60.4*	.	.	.
Cc1cc(C(=O)NCCN2C(=O)S/C(=C\c3cccs3)C2=O)ccc1[N+](=O)[O-]	1.1%	-3.7	5.4%	25.1µM*	-9.3
O=C(O)CSc1ccnc2cc(Cl)ccc12	12.6µM*	20.4	20.0%[15.4 µM]	21.1%	-22.4
CN[C@H](CC(C)C)C(=O)N[C@H]1C(=O)N[C@@H](CC(N)=O)C(=O)N[C@@H]2C(=O)N[C@H]3C(=O)N[C@H](C(=O)N[C@H](C(=O)O)c4cc(O)cc(O)c4-c4cc3ccc4O)[C@H](O)c3ccc(c(Cl)c3)Oc3cc2cc(c3O[C@@H]2O[C@H](CO)[C@@H](O)[C@H](O)[C@@H]2O[C@H]2C[C@](C)(N)[C@H](O)[C@H](C)O2)Oc2ccc(cc2Cl)[C@H]1O	.	.	.	.	-12.9
N=C1N=C(N)c2cc3ccccc3cc21	.	-80.4*	.	.	.
SMILES	RXFP1 ag	RXFP1 antagonist	gsp ag	gsp antag	TSHR antagonist
CCCCCCCn1c2c(c(=N)c3c1CCC3)CCCC2	7.5%	-14.6	2.6%[15.4 µM]	.	-18.9
COc1cccc(C2/C(=C(\O)c3ccc4c(c3)OCCO4)C(=O)C(=O)N2CCCN2CCOCC2)c1OC (stereo not given)	28.4%	17.4	8.91µM*	26.4%	-3.1
CCOc1ccc(NC(=O)CCc2nnc3n(C)c(=O)c4sccc4n23)cc1	11.5%	.	.	.	.
Cc1ccc(CNC(=O)CCS(=O)(=O)c2ccc(Br)cc2)cc1	1.3%	-8.1	-37.5%	1.2%	9.2
COc1ccccc1CNC(=O)C(NS(=O)(=O)c1ccc2c(c1)CCN2C(C)=O)C(C)C (stereo not given)	0.7%	-11.8	.	.	.
O=[N+]([O-])c1ccc(S(=O)Cc2ccccc2)c([N+](=O)[O-])c1 (stereo not given)	.	-102.8*	-0.8%	-14.6%	.
CCCCOc1ccc(Br)cc1CSC(=N)N	0.6%	-71.2*	3.8%[15.4 µM]	11.3%	-8.0
CC(C)(C)c1ccc(-c2nc3cc(N)ccc3o2)cc1	7.8%	-83.7*	17.0%	1.8%	0.1
Cc1c(C)n(C)c2ccc(C(=O)NCCc3ccc(Cl)cc3)cc12	3.1%	-20.8	.	.	.
O=c1[nH]c2ccccc2n1CCCN1CCCCC1	-0.3%	-31.1	-2.0%[15.4 µM]	19.0%	7.7
Cc1ccc(Nc2nc3nonc3[nH]c2=O)cc1Cl	0.4%	-17.6	10.2%	28.2µM*	?
Cc1ccc(C)c(N2CCN(CCCNC(=O)c3cnn(-c4ccccc4Cl)c3C3CCN(C(=O)OC(C)(C)C)CC3)CC2)c1	-2.8%	?	.	.	.
CCCc1noc(-c2ccc(NCc3ccc(C)cc3)c([N+](=O)[O-])c2)n1	0.1%	.	.	.	.
Cc1cccc(-c2nc(CSCC(=O)N3CCN(c4ccccn4)CC3)c(C)o2)c1	-2.3%	-5.9	-14.4%	31.6µM*	-36.6
Cn1ncc2cc(NC(=S)NC(=O)c3ccccc3)ccc21	-0.1%	1.1	-21.2%	39.8µM*	-2.8
Cc1ccc(S(=O)(=O)Nc2ccccc2-c2ccccc2NS(=O)(=O)c2ccc(C)cc2)cc1	-4.5%	-15.7	-3.3%	39.8µM*	-1.4
CCOC(=O)/C(C#N)=C/c1ccc(-c2ccc(C)cc2)o1	-1.7%	-11.4	.	.	.
COc1ccc(CC(=O)Nc2cccc(-c3nnc(-c4cccc(C)c4)o3)c2)cc1OC	0.3%	-20.1	15.9%	31.6µM*	-92.4*
COc1ccccc1C(=O)Nc1ccc(C(=O)Nc2ccccc2C(=O)O)cc1	2.0%	-18.0	?	35.5µM*	2.5
COc1cc(C2C(C(=O)c3ccc(C)o3)=C(O)C(=O)N2CCN2CCOCC2)ccc1OCCC(C)C (stereo not given)	15.8µM*	7.7	38.3%[15.4 µM]	4.6%	-3.7
O=C(Nc1ccsc1C(=O)O)c1cccc(C(F)(F)F)c1	-0.7%	1.5	18.4%	?	9.1
O=C(Nc1cccc(S(=O)(=O)N2CCCCC2)c1)c1ccc2c(=O)n3c(nc2c1)CCCCC3	0.6%	2.0	4.7%	?	-77.4*
Cc1cc(=O)oc2cc(OCc3ccccc3)ccc12	0.0%	-3.4	6.8%[15.4 µM]	-3.7%	-6.1
CC(c1ccccc1)N1C(=O)c2ccc(C(=O)Nc3ccc(Br)cc3C(=O)O)cc2C1=O (stereo not given)	-3.0%	-5.1	9.4%	35.5µM*	12.5
O=C(Cn1cc(C(=O)C2CC2)c2ccccc21)Nc1ccc(Br)cc1	20µM*	6.9	.	.	.
O=S(=O)(Nc1cccc(-c2ccc(N3CCCCC3)nn2)c1)c1ccc(Cl)s1	4.3%	-12.2	.	.	.
COc1ccc(/C=C2/C(=O)N(c3ccccc3)N=C2C)cc1	.	-60.6*	-5.1%	-5.3%	.
